# From PubChem BioAssay AID1851 (National Center for Advancing Translational Sciences (NCATS), 2009)
# The campaign covered roughly 16,000 compounds. About 5,700 (36%) were called active. Not shown: some 24% with an inconclusive outcome. This is one part of the list. Unmarked numbers belong to inactive results. The call rests on the fitted dose curve; in most records, active means well fitted curve in the direction sought with a large enough effect; inconclusive means small, poorly fitted or top-dose-only effect, or effect the other way; inactive means no such curve, though single readings can be large or run the other way.
# Molecular target: Cytochrome P450 1A2 (Homo sapiens) (UniProt P05177)
# Assay: Cytochrome panel assay with activity outcomes
# Conditions: recombinant CYP, pro-luciferin dealkylation, luminescence, p450-cyp1a2; series mostly up to 57.1 µM; activity, negative = inhibition: at the top concentration
# On the % scale 0 is the no-effect control and ±100 the full control effect.
# Sequence of Cytochrome P450 1A2 (Homo sapiens) (P05177 whole entry, looked up): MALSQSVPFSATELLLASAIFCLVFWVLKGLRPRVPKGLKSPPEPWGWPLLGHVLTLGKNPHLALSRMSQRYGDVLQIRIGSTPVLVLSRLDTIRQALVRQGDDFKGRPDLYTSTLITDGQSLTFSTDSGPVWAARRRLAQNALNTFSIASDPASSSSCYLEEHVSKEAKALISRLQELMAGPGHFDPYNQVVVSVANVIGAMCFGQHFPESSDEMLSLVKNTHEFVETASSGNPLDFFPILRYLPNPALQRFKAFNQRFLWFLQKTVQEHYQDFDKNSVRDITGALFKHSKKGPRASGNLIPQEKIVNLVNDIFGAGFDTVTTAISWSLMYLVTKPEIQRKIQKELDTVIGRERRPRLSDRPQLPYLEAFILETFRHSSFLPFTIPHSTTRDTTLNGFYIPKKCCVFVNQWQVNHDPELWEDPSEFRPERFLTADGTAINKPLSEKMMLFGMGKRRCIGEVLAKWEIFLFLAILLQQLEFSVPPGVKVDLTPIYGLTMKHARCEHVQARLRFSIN
SMILES,"activity, negative = inhibition",AC50
Cc1noc(C)c1-c1nccc(NCc2ccccc2)n1,,0.794 µM (active)
CCC(Sc1nc(C)cc(=O)[nH]1)C(=O)Nc1nc2c(s1)CCCC2 (stereo not drawn),,12.6 µM (active)
CCN=C(Nc1cccc(F)c1)SC1CC(=O)N(c2ccc(OC)cc2)C1=O (stereo not drawn),,6.31 µM (active)
NC(=O)C[C@H](N)C(N)=O,-6.74% [at 11.4 µM],
O=c1cnc2cncnc2n1Cc1ccccc1,,25.1 µM (active)
CCC(C)NC(=O)C1c2cc(OC)c(OC)cc2C(=O)N(C)C1c1cccs1 (stereo not drawn),-7.16%,
Cc1cc(NCc2ccccn2)ccc1Br,,4.47 µM (active)
Cc1ccc(CS(=O)(=O)CCC(=O)NCCCOC(C)C)cc1,-27.3%,
CC(C)NC(=O)N1CCC2(CC1)CCN(C(=O)c1csnn1)CC2,8.76%,
OC[C@@H]1O[C@@H](n2cnc3c(SCc4ccccc4)ncnc32)[C@@H](O)[C@H]1O,-17.2% [at 2.29 µM],
O=C(NCC1CCCO1)c1onc(CSc2ccccc2F)c1C(=O)O (stereo not drawn),13.9%,
O/N=C/c1cc(Cl)ccc1OCc1cccc2ccccc12,,0.112 µM (active)
COc1ccc(NC(=O)COC(=O)Cn2c(C)nc3ccccc32)cc1OC,-13.5%,
COc1ccc(C(=O)N2CCC3(CC2)CN(c2ccncc2)C3)cc1,-5.39%,
COc1ccc(/C=N/N(C(C)=O)c2nc(-c3ccc(C)cc3)cs2)cc1,,1.58 µM (active)
Cc1ccccc1S(=O)(=O)c1c(C)cc(-c2ccccc2)[nH]c1=O,-7.42%,
Cc1cc(C)cc(NC(=O)N2CCCC2C(=O)Nc2ccc(-n3cnnn3)c(C)c2)c1 (stereo not drawn),-14.1%,
CCC(=O)NNC(=O)CCC(=O)Nc1ccccc1,2.63%,
CCOc1ccc(CCNC(=O)CCCN2C(=O)c3ccccc3C2=O)cc1OCC,,inactive
Cc1cccc(CNc2ncnc3ccc(-c4ccc(C(=O)N(C)C)cc4)cc23)c1,,15.8 µM (active)
COc1ccc(-c2ccc(C(=S)N3CCN(C(C)=O)CC3)o2)cc1,,2.24 µM (active)
O=C(c1c(O)c2ccc(Cl)cc2[nH]c1=O)C1CC1,,0.0794 µM (active)
COc1ccccc1C(=O)N1CCN(c2ccccn2)CC1,,inactive
COc1ccccc1NC(=S)NC(=O)c1ccc(-c2ccc(Cl)cc2)o1,,2.82 µM (active)

SMILES,"activity, negative = inhibition",AC50
COc1ccc(CSc2nnnn2C)cc1[N+](=O)[O-],,14.1 µM (active)
COCCn1c(Cc2ccccc2)nnc1SCc1nc2ccccc2c(=O)[nH]1,-4.28%,
C=CC[C@@H]1C=C[C@H](O/N=C\[C@@H](C)[C@H](OCc2ccccc2)C(C)C)[C@H](CO)O1,9.01% [at 11.4 µM],
COc1cc(/C=N/O)cc(Br)c1OCc1cccc(Cl)c1,,0.631 µM (active)
CCOC(=S)NC(=O)c1sc2ccccc2c1Cl,,1.58 µM (active)
COc1ccc(-n2c(=O)c(-c3cccc(Cl)c3)nc3cncnc32)cc1,,1 µM (active)
Nc1ncnc2c1cnn2-c1ccccc1,,6.31 µM (active)
COC(=O)[C@@H]1[C@@H]2C[C@H]3c4[nH]c5ccccc5c4CCN3C[C@@H]2CC[C@@H]1OS(=O)(=O)O,-10.3% [at 2.29 µM],
N[C@@H](C(=O)O)c1ccc(O)c(C(=O)O)c1,-18.9%,
CCOc1c2ccc(C(=O)NCc3ccc(OC(F)(F)F)cc3)cc2nn1C,,2.82 µM (active)
CC(C)Cn1cnc2c(Sc3c([N+](=O)[O-])ncn3C)nc(N)nc21,8.13% [at 2.29 µM],
COc1ccc(CNc2ncnc3ccc(-c4ccc(N(C)C)cc4)cc23)c(OC)c1,,2.51 µM (active)
Cc1ccc(S(=O)(=O)Nc2nc3ccccc3nc2N2CCc3ccccc3C2)cc1,,22.4 µM (active)
O[C@]1(c2ccccc2)c2ccccc2NC2=NCCN21,-14.8% [at 11.4 µM],
c1ccc(CNc2ccnc(-c3cccnc3)n2)cc1,,0.251 µM (active)
COc1ccc2[nH]cc(CCNc3ncncc3-c3ccccc3C(F)(F)F)c2c1,,10 µM (active)
O=C(COc1ccc(/C=N/NC(=O)c2ccccc2)cc1)Nc1ccc([N+](=O)[O-])cc1,-1.47%,
CCOC(=O)C1=C(c2ccccc2)OC(N)=C(C#N)C1c1ccc(Cl)s1 (stereo not drawn),,0.398 µM (active)
c1ccc([C@H](c2cccc3c2ccc2ccccc23)[C@H](c2ccccc2)c2cccc3c2ccc2ccccc23)cc1,-9.37% [at 11.4 µM],
Cc1cc(NC(=O)CCCC(=O)OCC(F)(F)C(F)F)cc(C)c1C(=O)O,11.5%,
CCn1c(SCC(=O)Nc2sc3c(c2C#N)CCC(C(C)(C)C)C3)nnc1-c1ccco1 (stereo not drawn),-14.1%,
Cc1cc(/C=C2\SC(=S)NC2=O)c(C)n1C,,5.01 µM (active)
CCOC(=O)CCN1C(=O)[C@H]2[C@H]3[C@H](O)[C@H](O)C/C(=N/OC/C=C(\C)CCC=C(C)C)[C@@H]3CC[C@@H]2C1=O,-2.33% [at 11.4 µM],
Nc1ccc(-c2sc(N)nc2-c2ccccc2)cc1,,8.91 µM (active)
